Compound activity deposited in PubChem by National Center for Advancing Translational Sciences (NCATS).
TGFb SMAD3 inh: TGF-b pathway inhibition; HepG2 CAGA-GFP TGF-b/SMAD3 reporter, GFP fluorescence, 18 h; TGF-beta stimulated, 500 pg/mL final; 1.2% of 410,000 active; Potency, µM (top dose mostly 46.1 µM), for inactives: at the top dose activity, negative = inhibition, most hits filed as inhibitors; further: potency means the concentration at half of the fitted maximal effect; on the % scale 0 is the no-effect control and ±100 the full control effect; nearly all actives have a fitted effect of over 65% in size
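Smad-responsive CAGA-GFP expression was quantified in HEPG2 cells exposed to compounds and 500 pg/mL final TGF-beta for 18 h at 37 degrees C; unstimulated wells defined full inhibition.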
HepG2 viability: HepG2 cytotoxicity, counter-screen for TGF-b inhibitors; 0.76% of 410,000 active; Potency, µM (top dose mostly 46.1 µM), inactives show at the highest dose activity change, negative = cytotoxicity, usual class: cytotoxic; HepG2 CAGA-GFP viability, ATP luminescence, 18 h; further: potency means the concentration at half of the fitted maximal effect
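CellTiter-Glo luminescence gave cytotoxicity after 18 hours at 37 degrees C. The cells were HepG2 CAGA-GFP in 1% FBS DMEM, stimulated with 500 pg/mL TGF-beta after compound addition. %Activity was normalised to no-cell wells (complete cell-killing) and DMSO (no toxicity), and curves were fitted and classified.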
uPA surface inh: inhibitors of cell surface uPA generation | cell surface uPA generation assay, qHTS | Potency, µM (titrated, usually from 38.3 µM), inactives show at the top dose activity change, negative = inhibition, most hits filed as inhibitors | 0.31% of 330,000 active; active means well fitted inhibition curve with a large enough effect; inconclusive means small, poorly fitted or top-dose-only effect; inactive means no such curve, though single readings can be large or run the other way; tested in mouse RAW 264.7 cells; further: potency means the concentration at half of the fitted maximal effect; on the % scale 0 is the no-effect control and ±100 the full control effect; nearly all actives have a fitted effect of over 55% in size
ATXN viability: reduces viability in counter-screen for ATXN expression inhibitors; S2 cells (HEK-293 line with an ATXN2-luciferase reporter) viability, CellTiter-Fluor protease fluorescence, 24 h; Potency, µM (top dose mostly 56.7 µM), actives largely listed as cytotoxic; 0.49% of 400,000 active; further: potency means the concentration at half of the fitted maximal effect; nearly all actives have a fitted effect of over 40% in size
ATXN2 expr inh: ATXN2 expression inhibition. HEK-293 ATXN2-luciferase reporter, luminescence, 24 h. Potency, µM (series often up to 57 µM), without a hit: top-dose activity change, negative = inhibition, hits mostly inhibitors. 0.72% of 360,000 active. AID 1745845; further: potency means the concentration at half of the fitted maximal effect; on the % scale 0 is the no-effect control and ±100 the full control effect; nearly all actives have a fitted effect of over 55% in size
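qHTS (up to 57 uM final) was run with 24 h compound exposure of reporter cells at 37 °C. Each well was multiplexed: SteadyGlo luminescence measured ATXN2-luciferase expression after a fluorogenic Gly-Phe-AFC viability readout (25 uM final).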
Giardia killer: kills Giardia lamblia. 0.15% of 340,000 active. AID 540267. Giardia lamblia trophozoite viability. activity change, % at 7.66 µM, hits read low; in the data active means activity change below about -80%; inconclusive means between about -30% and that limit;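 further: parasites exposed to compound for two days anaerobically before the ATP read; on the % scale 0 is the no-effect control and ±100 the full control effect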
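ATP-content bioluminescence gauges trophozoite survival. Cells (100/well) receive compound and incubate anaerobically for 48 hrs at 37 deg C; detection reagent follows for 15-30 min at room temperature.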
* = called active by the depositor; i = inactive; ? = inconclusive; . = no result given; ! = not active in a repeat; [ ] = another dose, or the depositor's remark. Only some compounds are listed: those with a hit (about 2.6% of all), similar ones and a draw of the others. Unless noted, the call rests on the fitted dose curve; in most records, active means well fitted curve in the direction sought with a large enough effect; inconclusive means small, poorly fitted or top-dose-only effect, or another doubt; inactive means no such curve, though single readings can be large; an effect the other way counts as inactive or inconclusive.

SMILES | TGFb SMAD3 inh | HepG2 viability | uPA surface inh | ATXN viability | ATXN2 expr inh | Giardia killer
COC(=O)c1cn(NC(=O)C2CCC(C)CC2)c(=O)c2ccccc12 (stereo not drawn) | 18% | 4% | -7% | i | 4% | -18
O=c1c2ccccc2cnn1-c1nc2ccccc2[nH]1 | -22% | 2µM* | ? | i | 0.56µM* | -91*
C[C@H](NC(=O)c1sccc1OCc1ccc(Cl)cc1)c1ccccc1 | . | . | . | . | 22µM* | .
Cc1ccc(C(C)OC(=O)C2(C)CCC(C(=O)O)C2(C)C)cc1 (stereo not drawn) | . | . | . | i | 14% | .
NC(Cc1ccc(Cl)cc1)c1csc(NC(=O)NCCc2ccccc2)n1 (stereo not drawn) | ? | -111% | . | 28µM* | ? | .
Cc1cc(C)c(S(=O)(=O)NCC(c2cccs2)S(=O)(=O)c2ccccc2)c(C)c1 (stereo not drawn) | 5.6µM* | 6.3µM* | . | . | . | .
O=C1c2cc([N+](=O)[O-])cc3cc([N+](=O)[O-])cc(c23)C(=O)N1c1ccccn1 | 5.6µM* | 2% | -5% | ? | ? | ?
CC(=O)Nc1ncc(Cc2cccc(Cl)c2Cl)s1 | -13% | 10% | 5% | i | -29%[11.3 µM] | 1
O=C(NCCCN1CCN(c2ccccc2F)CC1)c1nnc(Cc2ccc(Cl)cc2Cl)o1 | 11µM* | -62% | . | . | . | .
NCCCNCCCCNC(=O)C(O)NC(=O)CCCCCCN=C(N)N (stereo not drawn) | . | . | . | i | . | .
Cc1ccc(OCCCN2C(=O)C(=O)c3cccc(C)c32)cc1 | ? | -20% | 0% | i | 10% | -5
CCCC[n+]1ccn(C2=C([O-])c3ccccc3C(=O)/C2=N\S(=O)(=O)c2ccc(Cl)cc2)c1 | 10µM* | 11µM* | ? | ? | ? | -2
CSCC(=O)NC1CCCN(C2Cc3ccccc3C2)C1 (stereo not drawn) | ? | 7.9µM* | 7% | ? | -4% | -27
Cc1ccc(N/C(C(Cl)=C(Cl)Cl)=C(/Cl)[N+](=O)[O-])c(C)c1 | ? | -16% | ? | ? | . | -94*
CC(C)c1c(C(=O)NCCN2CCOCC2)cnn1-c1nccc(-c2ccco2)n1 | . | . | . | i | . | .
C(=C\c1ccccc1)/CN1CCN(C(c2ccnc3ccccc23)c2nnnn2C2CCCC2)CC1 (stereo not drawn) | 10µM* | -44% | . | ? | -26% | .
COc1cccc(CNS(=O)(=O)c2ccc3[nH]c4c(c3c2)CCCCC4)c1 | ? | 22µM* | . | ? | ? | .
C=CC[C@H](CC(=O)N[C@H](CO)Cc1ccccc1)C(=O)N[C@H](COC(=O)[C@@H](CC=C)Cc1ccc(F)cc1)Cc1c[nH]c2ccccc12 | -19% | -9% | -4% | ? | -13% | 15
Cc1ccc2nc(N)[nH]c(=O)c2c1Sc1ccncc1 | . | . | . | i | 13µM* | .
CC(CCc1ccccc1)NC(=O)c1ccc(C(=O)NC(C)CCc2ccccc2)cc1 (stereo not drawn) | -7% | -20% | 3% | ? | 6.3µM* | -3
Cc1ccc(Nc2nnc(-c3ccc(C)c(S(N)(=O)=O)c3)c3ccccc23)cc1 | 10µM* | 8% | . | i | -26% | .
CCN(Cc1ccncc1)Cc1ccc2c(c1)CN(C(=O)c1ccc(OC)cc1)CCO2 | . | . | . | i | . | .
c1ccc2c(CCc3c[nH]c4ccccc34)ccnc2c1 | ? | -34% | . | . | . | .
O=C(Nc1c(Cl)cc([N+](=O)[O-])cc1Cl)c1cc(Cl)cc(Cl)c1O | 3.2µM* | -53% | . | . | . | 11
COc1cccc(/C=N/NC(=O)c2ccc(=O)[nH]n2)c1O | -1% | 7% | ? | i | . | 4
SMILES | TGFb SMAD3 inh | HepG2 viability | uPA surface inh | ATXN viability | ATXN2 expr inh | Giardia killer
Cc1cc(C)c2nc(NNC(=O)c3ccc(S(=O)(=O)N4CC(C)CC(C)C4)cc3)sc2c1 (stereo not drawn) | ? | -30% | ? | i | ? | 22
CC(=O)Nc1ccc(NC2=CC(=O)c3ccccc3C2=O)cc1 | ? | -27% | -7% | i | 17% | -8
COc1ccc(Br)cc1CNC(=O)CCSCc1ccc(Cl)cc1 | -2% | 0% | . | . | . | .
CN(C)c1ccc(C2Nc3ccc4ccccc4c3C3=C2C(=O)CC(C)(C)C3)cc1Br (stereo not drawn) | . | . | . | . | -13% | .
N/C(=C\C(=O)c1cc(Cl)ccc1O)C(Cl)(Cl)Cl | 10µM* | -89% | -16% | ? | 20µM* | -18
S=C(Nc1ccccc1)c1ccccn1 | 11µM* | -40% | -4% | ? | 36% | -27
O=C(NC1CCCCC1)c1n[nH]c2c1CCCCC2 | 16% | -49% | 3.2µM* | i | 10µM* | ?
Cc1nc2cc(NC(=O)[C@@H]3C[C@@H](Sc4ccccn4)CN3Cc3ccc4c(c3)OCCO4)ccc2s1 | . | . | . | i | . | .
CC(C)C[C@H](NC(=O)c1nc[nH]c1C(=O)NC1CCN(C(=O)OC(C)(C)C)CC1)C(=O)OC(C)(C)C | ? | -77% | 5% | ? | ? | -13
CC(C)(C)c1ccc(Cn2c(=N)n(CC(O)c3ccco3)c3ccccc32)cc1 (stereo not drawn) | 16µM* | -80% | 8% | 21µM* | ? | -24
O=C(c1ccccc1)N1CCN(Cc2ccc3c(c2)OCO3)CC1 | 12% | 9% | -2% | i | -2% | -19
CC(C)Oc1ccc(-c2nc(-c3cccnc3)no2)cc1 | 28% | -24% | . | . | . | .
CCC1CCCCN1CCCNC(=O)c1ccc2c(c1)N(Cc1ccccc1F)C(=O)c1ccccc1S2(=O)=O (stereo not drawn) | 11µM* | -64% | . | i | ? | .
C/C(=N/NS(=O)(=O)c1ccc(C)cc1C)c1c[nH]c2ccccc12 | 18µM* | -25% | -5% | i | -18% | -2
O=C(CN1C(=O)c2ccccc2S1(=O)=O)c1ccc2c(c1)OCCCO2 | ? | -15% | -8% | i | 0.28µM* | ?
Cc1cnc(C(=O)Nc2cccc3cccnc23)cn1 | 2.8µM* | -89% | -11% | ? | ? | -4
Cc1nc(-c2ccccc2)sc1C(=O)NN | 1% | 6% | 10µM* | ? | . | -6
O=C(NCCCc1nc2ccccc2n1CCCCOc1ccccc1)C1CCCCC1 | ? | -8% | . | . | . | -4
CC(O)(c1cccc(F)c1)c1nc(-c2cc3ccccc3o2)cs1 (stereo not drawn) | ? | -34% | . | ? | 7% | .
O=C1C(Cc2ccccc2)Nc2ncnc(N3CCCCC3)c2N1Cc1ccccc1 (stereo not drawn) | -1% | -9% | 3% | i | -5% | 6
CCOC(=O)N1CCN(CC(=O)Nc2sccc2C#N)CC1 | -9% | 7% | 11µM* | i | ? | -4
CN1CCCc2cc(/C=C/c3ccnc4ccccc34)ccc21 | 118% | -55% | . | . | . | .
C[C@@H](CSc1ccc(Br)cc1)CN1CC[C@H](NC(=O)OCc2ccccc2)CCC1=O | 11µM* | -24% | ? | ? | -39% | 13
